# SMN2 splice up – enhancers of SMN2 splice variant expression | HEK293 SMN2-luciferase splicing reporter, luminescence, 30-36 h | 2.8% of 210,000 active | AID 1458 | Potency, µM (top dose mostly 46.1 µM), for the others: at the highest dose activity change, positive = activation, hits mostly activators; also: % of control where 0% means no effect; nearly all actives have a fitted effect of over 55% in size
#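 HEK293 cells carry an SMN2 […]–luciferase reporter in which exon 7 inclusion puts luciferase in frame. Cells were plated 10-12 h before compound addition, then incubated 30-36 h at 37C. ONE-Glo luminescence was read; sodium butyrate at 4.5 mM final served as control.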
# FLuc counter – firefly luciferase modulation, counter-screen for miR-21 project; Potency, µM (series often up to 57.5 µM), for inactives: at the top dose activity change, negative = inhibition, actives largely listed as inhibitors; 6.9% of 360,000 active; P08659; purified FLuc, Km substrates, luminescence inhibition;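 also: plate controls were vehicle for no effect and reference inhibitor for full effect; nearly all actives have a fitted effect of over 55% in size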
# Target sequence (P08659 whole entry, looked up): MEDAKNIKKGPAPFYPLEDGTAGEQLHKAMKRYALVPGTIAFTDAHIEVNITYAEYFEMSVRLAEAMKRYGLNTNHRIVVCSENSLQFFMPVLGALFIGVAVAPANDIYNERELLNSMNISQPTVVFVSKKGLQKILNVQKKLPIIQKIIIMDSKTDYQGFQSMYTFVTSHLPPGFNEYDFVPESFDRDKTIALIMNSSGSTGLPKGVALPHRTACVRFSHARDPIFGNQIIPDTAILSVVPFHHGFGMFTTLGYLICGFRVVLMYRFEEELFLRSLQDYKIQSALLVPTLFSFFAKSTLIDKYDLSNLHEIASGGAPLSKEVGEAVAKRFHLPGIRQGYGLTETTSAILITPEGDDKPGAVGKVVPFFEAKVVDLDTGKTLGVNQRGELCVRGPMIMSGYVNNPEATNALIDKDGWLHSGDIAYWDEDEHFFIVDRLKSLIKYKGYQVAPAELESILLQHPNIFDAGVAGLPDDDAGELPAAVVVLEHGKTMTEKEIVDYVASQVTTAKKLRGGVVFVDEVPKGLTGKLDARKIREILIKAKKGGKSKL
#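 Biochemical qHTS of compounds, final roughly 60 µM downward over six points, against 10 nM purified firefly luciferase using Km concentrations of substrates (10 uM D-luciferin, 10 uM ATP) in Tris acetate pH 7.5 buffer; luminescence output.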
# KinaseGlo FLuc – blocks Kinase-Glo luciferase, a counter-screen artifact. Kinase-Glo luciferase, ATP luminescence, 8 min. Potency, µM (top dose mostly 38.3 µM), without a hit: at the highest dose activity change, negative = inhibition, usual class: inhibitors. Q27757. 0.28% of 200,000 active; also: % is scaled to controls: 0 for no effect and ±100 for the full control effect; nearly all actives have a fitted effect of over 60% in size
#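 Kinase-Glo luciferase light output from ATP and luciferin was measured with 10 uM ATP, within the enzyme's linear range. Buffer: 50 mM imidazole pH 7.2, 50 mM KCl, 7 mM MgCl2, 0.01% Tween 20, 0.05% BSA; luminescence read after 8 min at ambient temperature.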
# Rab9 promoter act – activates the Rab9 promoter. Huh7 Rab9 promoter-luciferase reporter, luminescence, 24 h. Potency, µM (doses to about 9.22 µM), without a hit: at the highest dose activation, negative = inhibition, hits mostly activators. 2.8% of 320,000 active. AID 485297; also: % of control where 0% means no effect; nearly all actives have a fitted effect of over 60% in size
#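 Luminescence read-out: Huh7 cells stably expressing Rab9-luciferase, treated 24 h with compound at 37 °C, then lysed with luciferase reagent for 10 min at ambient before reading.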
# NPC1 prom act – activates the NPC1 promoter; Huh7 NPC1 promoter luciferase reporter, 24 h; Potency, µM (highest dose often 9.22 µM), for the others: top-dose activation, usual class: activators; 2.4% of 320,000 active; also: % of control where 0% means no effect; nearly all actives have a fitted effect of over 60% in size
#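 In 1536-well qHTS, Huh7 cells harboring an NPC1 promoter–luciferase construct received compound for 24 h; activation was quantified by luminescence following luciferase reagent addition.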
# ELG1 genotoxic – genotoxicity induction in ELG1-luciferase HEK293T cells | HEK293T ELG1-luciferase reporter, luminescence, 16 h | 1.3% of 330,000 active | AID 504466 | Potency, µM (top dose mostly 46 µM), for the others: at the highest dose activity change, positive = activation, most hits filed as activators; also: % of control where 0% means no effect; nearly all actives have a fitted effect of over 60% in size
#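 After overnight (16 hr) compound treatment at 37 °C, ELG1-luciferase HEK293T cells were lysed with ONE-Glo; luminescence quantified 30 min later at room temperature.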
# The depositor's hits bear a star; ? = inconclusive; / = no result given; [ ] = another dose, or the depositor's remark. This is a sample that favours compounds with a hit; in the whole collection about 7.4% have one here. Calls follow the shape of the dose curve; as a rule, active = well fitted curve in the direction sought with a large enough effect; inconclusive = small, poorly fitted or top-dose-only effect, or another doubt; inactive = no such curve, though single readings can be large; an effect the other way counts as inactive or inconclusive. Potency is read from the fitted curve at half-maximal effect.
SMILES,SMN2 splice up,FLuc counter,KinaseGlo FLuc,Rab9 promoter act,NPC1 prom act,ELG1 genotoxic
COc1ccc(CCNC(=O)c2ccc3c(c2)OCCO3)cc1,?,9.53µM*,-0.2%,3.16µM*,?,?
CCOc1ccc(NC(=O)c2ccc(NC(=O)c3ccc(CN4CCOCC4)cc3)cc2)cc1,/,-6.3%,/,-14.0%,-2.4%,?
N/C(=N\OC(=O)Cc1cccs1)c1ccc(Br)cc1,2.0%,19µM*,-1.5%,15.9%,-1.7%,?
CC(/C=C/C(=O)c1ccc(C)cc1)=C\c1ccccc1,-26.4%,4.26µM*,5.5%,?,?,17.6%
COc1ccc(C(=O)Nc2ccc(N3CCN(C)CC3)cc2)cc1OC,/,16.9µM*,/,?,?,?
CCCc1nc2ccc(NC(C)=O)cc2c(=O)n1Cc1ccc(Cl)cc1,4.9%,?,9.3%,?,3.55µM*,?
COc1ccccc1NC(=O)CC(=O)c1ccccc1,/,?,/,13.1%,11.5%,2.8%
CCOc1ccc(NC(=O)Cn2sc3nc(C)cc(C)c3c2=O)cc1,/,?,/,-1.9%,-2.2%,-0.6%
COc1ccc2oc(-c3ccco3)cc(=O)c2c1,11.2µM*,12µM*,?,0.794µM*,2.51µM*,?
COc1cccc(/C=N/NC(=O)c2cc(-c3ccccn3)nc3ccccc23)c1O,/,?,/,-33.0%,-33.7%,5.1%
O=C(Nc1ccc(C(=O)N2CCN(c3ccc(Cl)cc3)CC2)cc1)c1nsc2ccccc12,/,1.07µM*,/,/,/,/
COc1ccc(C(=O)Oc2cccc(/C=N/NC(N)=S)c2)cc1,?,12µM*,-8.0%,12.3%,20.3%,3.9%
COc1cc(CCN2C(=O)c3cccc4cccc(c34)C2=O)c(S(=O)(=O)NCCCO)cc1OC,-17.2%,21.3µM*,-1.5%,3.4%,-1.5%,1.1%
Cc1ccccc1CN1C[C@@H]2C[C@@H](c3cnc(N4CCOCC4)s3)N3CCC[C@@]23C1=O,15.8µM*,-2.9%,-2.2%,-32.1%,-3.9%,-7.5%
COc1ccc(N2CCN(Cc3nnc(-c4cccc(Br)c4)o3)CC2)cc1,12.7%,3.4%,/,/,/,/
COc1cccc(/C=C/C(=O)Nc2ccccc2N2CCOCC2)c1,/,16.9µM*,1.1%,9.0%,0.4%,/
COc1ccc(CNC(=O)c2ccc3c(c2)N(C)C(=O)C2CCCCN32)cc1OC (stereo not given),/,-1.6%,/,/,/,/
CCC(CC)C(=O)Nc1cccc(-c2cn3cccnc3n2)c1,/,-7.9%,/,/,/,/
Cc1ccc2nc(-c3ccc(NC(=O)CN4C(=O)NC(C)(c5ccc(OC(F)F)cc5)C4=O)cc3)sc2c1 (stereo not given),/,5.36µM*,/,1.41µM*,2.51µM*,20.6µM*
O=C(Nc1ccc(CSc2ccccc2)cc1)c1ccco1,/,2.69µM*,/,3.98µM*,2.82µM*,7.3µM*
COc1ccccc1C(=O)Nc1nnc(S(=O)(=O)N(C)Cc2ccccc2)s1,/,?,/,0.5%,-3.3%,-3.7%
C[N+]1(C)C2CCC1CC(OC(=O)C(O)c1ccccc1)C2 (stereo not given),-4.6%,/,-1.1%,/,/,/
COC(=O)CCN(c1ccccc1)C(CNS(=O)(=O)c1ccccc1)c1ccccc1 (stereo not given),?,5.7%,/,/,/,/
N#Cc1c(-n2ncnc2-c2ccc(F)cc2)sc2c1CCCCC2,-11.1%,0.426µM*,/,/,/,/
O=C(NNC1=C(C(=O)C(F)(F)F)CCC1)c1ccccc1Cl,9.6%,1.8%,-1.9%,-14.6%,-5.3%,-2.5%
SMILES,SMN2 splice up,FLuc counter,KinaseGlo FLuc,Rab9 promoter act,NPC1 prom act,ELG1 genotoxic
CCc1ccc2occ(CC(=O)Nc3ccc(C)c(C)c3)c2c1,100.0%,-16.0%,/,/,/,/
O=C(CSc1nnc(-c2ccncc2)o1)N1CCCCCC1,-12.2%,5.9%,1.7%,1.1%,-3.2%,0.0%
COc1cc(C(C)=O)ccc1OCc1cc(C(=O)N2CCSCC2)no1,/,-3.0%,/,3.9%,9.4%,3.3%
O=C(CSCc1ccc(Cl)cc1)Nc1ccc2c(c1)OCO2,2.0%,?,2.1%,-5.0%,0.7%,-0.2%
Cc1cn2c(=O)cc(COc3cccc(NC(=O)c4ccc(C(C)(C)C)cc4)c3)nc2s1,9.2%,1.2µM*,/,/,/,/
Cc1ccc2nc(C)cc(N/N=C/c3ccccc3O)c2c1,/,-1.7%,/,10.9%,22.3%,7.8%
Cc1ccc(NC(=O)CSc2ncnc3ccccc23)cc1S(=O)(=O)N1CCCCC1,-28.7%,-19.9%,-0.1%,-6.7%,-1.9%,1.6%
O=C(COC(=O)c1cc(S(=O)(=O)Nc2ccccc2Cl)ccc1O)Nc1nc2ccccc2s1,15.6%,21.3µM*,2.0%,?,6.2%,4.2%
CC(C)(C)c1ccc(OCCC(=O)OCC(=O)NCc2ccccc2)cc1,/,19µM*,/,-5.5%,0.1%,5.6%
Cc1ccc(-n2nc3c(N4CCC(C(=O)NC5CCCCC5)CC4)nnc(C)c3c2C)cc1,/,-6.5%,/,/,/,/
COc1ccccc1C(=O)Nc1nnc(-c2ccc(F)cc2)s1,/,4.78µM*,/,4.47µM*,3.16µM*,13.8%
COCCNc1nc(C)nc2c1nc(-c1ccccc1)n2CCN1CCCC1,-2.3%,/,-1.8%,/,/,/
N#Cc1ccc(CN2CCCC3(CCN(S(=O)(=O)c4ccccc4)CC3)C2)cc1,-43.5%,/,0.2%,/,/,/
Cc1ccc(-c2nc3ccsc3c(=O)[nH]2)cc1,17.8µM*,12µM*,-15.8%,?,21.2%,?
O=C1CN(C(=O)c2ccc(S(=O)(=O)N3CCCCC3)cc2)C(c2ccc(F)cc2)c2cc(F)ccc2N1 (stereo not given),5.4%,3.1%,/,/,/,/
CC1N/C(=C\C(=O)c2ccccc2)N(O)C1(C)C (stereo not given),?,8.49µM*,-7.1%,1.41µM*,2.24µM*,8.2µM*
C=CCSc1ncnc2c1oc1nc3c(cc12)COC(C)(C)C3,/,13.5µM*,/,?,?,?
O=C(C1CCCCC1)N(Cc1cccnc1)c1nc2c(F)cc(F)cc2s1,/,4.8%,/,/,/,/
Cc1ccc(CONC(=O)c2ccccc2Cl)cc1,/,?,/,26.2%,1.6%,10.8%
CCOC(=O)c1nn(-c2sc(C(=O)OC)c(C)c2C(=O)OC)cc1O,?,-1.6%,0.6%,-1.6%,-0.3%,5.1%
O=c1c(-c2ccc(O)cc2)coc2cc(OC3OC(CO)C(O)C(O)C3O)cc(O)c12 (stereo not given),?,23.9µM*,-0.4%,?,?,14.6µM*
O=C1CCN(Cc2ccccc2)CCN1CCOc1ccccc1,/,23.9µM*,/,3.55µM*,?,13.8%
CCc1ccc(OCC(=O)N2CCc3ccccc32)cc1,/,2.69µM*,/,2.24µM*,3.55µM*,?
C=CCn1c(COc2ccc(OC)cc2)nc2ccccc21,/,16.9µM*,/,?,?,?
O=C(CCS(=O)(=O)c1ccccc1)Nc1ccc(S(=O)(=O)Nc2ncccn2)cc1,/,-1.2%,/,0.8%,-2.8%,6.5%
Cc1ccc(S(=O)(=O)NCC(Nc2cccc(Cl)c2)c2ccccc2)cc1 (stereo not given),-22.8%,-12.3%,/,/,/,/
